Measured values from PubChem BioAssay (NCATS).
Values joined by “and” are separate entries in the source; they are usually repeats but may differ in a detail not shown here. Equal entries are not always repeated. Inconclusive results are not listed. Active and inactive are the calls of the source. Calls come from the whole dose curve; as a rule, active = well fitted inhibition curve with a large enough effect; inconclusive = small, poorly fitted or top-dose-only effect; inactive = flat fitted curve, though single readings scatter.

Tests used:
FAB9 = assay: qHTS profiling for inhibitors of Plasmodium falciparum proliferation (AID 504749); settings: P. falciparum in erythrocytes, SYBR Green DNA, 72 h; series mostly up to 28.7 µM
Procedure, shortened: (§1)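 Fluorescence of SYBR Green-bound parasite DNA, read at 485/535 nm, served as the growth measure. Infected erythrocytes were cultured with compound 72 h; artemisinin (0.29 uM) and DMSO wells defined the normalization range.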

HB3 = assay: as above; settings: P. falciparum in erythrocytes, SYBR Green DNA, 72 h; series mostly up to 28.7 µM
Procedure, shortened: as §1

ICS = assay: as above; settings: P. falciparum in erythrocytes, SYBR Green DNA, 72 h; series mostly up to 28.7 µM
Procedure, shortened: as §1

N140 = assay: as above; settings: P. falciparum in erythrocytes, SYBR Green DNA, 72 h; series mostly up to 28.7 µM
Procedure, shortened: as §1

P93_24 = assay: as above; settings: P. falciparum in erythrocytes, SYBR Green DNA, 72 h; series mostly up to 28.7 µM
Procedure, shortened: as §1

P94_40 = assay: as above; settings: P. falciparum in erythrocytes, SYBR Green DNA, 72 h; series mostly up to 28.7 µM
Procedure, shortened: as §1

PAD = assay: as above; settings: P. falciparum in erythrocytes, SYBR Green DNA, 72 h; series mostly up to 28.7 µM
Procedure, shortened: as §1

SC27B = assay: as above; settings: P. falciparum in erythrocytes, SYBR Green DNA, 72 h; series mostly up to 28.7 µM
Procedure, shortened: as §1

TAB113 = assay: as above; settings: P. falciparum in erythrocytes, SYBR Green DNA, 72 h; series mostly up to 28.7 µM
Procedure, shortened: as §1

TAB165 = assay: as above; settings: P. falciparum in erythrocytes, SYBR Green DNA, 72 h; series mostly up to 28.7 µM
Procedure, shortened: as §1

W2 = assay: as above; settings: P. falciparum in erythrocytes, SYBR Green DNA, 72 h; series mostly up to 28.7 µM
Procedure, shortened: as §1

GB4 = assay: as above; settings: P. falciparum in erythrocytes, SYBR Green DNA, 72 h; series mostly up to 28.7 µM
Procedure, shortened: as §1

JCK = assay: as above; settings: P. falciparum in erythrocytes, SYBR Green DNA, 72 h; series mostly up to 28.7 µM
Procedure, shortened: as §1

PC26 = assay: as above; settings: P. falciparum in erythrocytes, SYBR Green DNA, 72 h; series mostly up to 28.7 µM
Procedure, shortened: as §1

TAB109 = assay: as above; settings: P. falciparum in erythrocytes, SYBR Green DNA, 72 h; series mostly up to 28.7 µM
Procedure, shortened: as §1

CRL-7250 = normal cell line; assay: Cytotoxic Profiling of Annotated Libraries Using Quantitative High-Throughput Screening (AID 1296008); settings: Five cell lines viability, CellTiter-Glo ATP luminescence, 48-72 h; max response: hits give low values; for max response: % is set by controls: 0 for no effect and ±100 for the full control effect
Procedure, shortened: (§2)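 Compounds were pin-transferred onto cells and incubated 48 or 72 hr at 37 degree Celsius, 95% humidity. CellTiter-Glo was added, plates sat 10 min at room temperature, then ATP-coupled luminescence was imaged as the viability read-out.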

HEK293 = assay: as above; settings: Five cell lines viability, CellTiter-Glo ATP luminescence, 48-72 h; max response: hits give low values
Procedure, shortened: as §2

HaCat = assay: as above; settings: Five cell lines viability, CellTiter-Glo ATP luminescence, 48-72 h; max response: hits give low values
Procedure, shortened: as §2

PC15 = assay: qHTS profiling for inhibitors of Plasmodium falciparum proliferation (AID 504749); settings: P. falciparum in erythrocytes, SYBR Green DNA, 72 h; series mostly up to 28.7 µM
Procedure, shortened: as §1

PC49 = assay: as above; settings: P. falciparum in erythrocytes, SYBR Green DNA, 72 h; series mostly up to 28.7 µM
Procedure, shortened: as §1
Note: nearly all actives have a fitted effect of over 60% in size.
Potency is the fitted concentration of half-maximal effect.

Cc1c(O)cccc1C(=O)N[C@@H](CSc1ccccc1)[C@H](O)CN1C[C@H]2CCCC[C@H]2C[C@H]1C(=O)NC(C)(C)C
active: Potency (HB3) 10 µM | Potency (ICS) 4.47 µM | Potency (N140) 7.94 µM | Potency (P93_24) 8.91 µM | Potency (P94_40) 10 µM | Potency (PAD) 10 µM | Potency (SC27B) 7.94 µM | Potency (TAB113) 12.6 µM | Potency (TAB165) 10 µM | Potency (W2) 8.49 µM
inactive: Potency (FAB9)

Cc1ccc2nc(N)[nH]c(=O)c2c1Sc1ccncc1
inactive: Potency (PC26) | max response (CRL-7250) -27% and -23.5%
active: Potency (GB4) 10.7 µM | Potency (JCK) 12.6 µM | Potency (N140) 3.98 µM | Potency (P93_24) 14.1 µM | Potency (P94_40) 12.6 µM | Potency (TAB109) 7.08 µM | Potency (TAB165) 2 µM | Potency (HEK293) 8.2 µM | Potency (HaCat) 1.33 µM and 2.59 µM

CNCC(O)c1ccc(O)c(O)c1 (configuration not stated)
inactive: max response (HaCat) -0.0091%

NC(=O)N/N=C/c1ccc([N+](=O)[O-])o1
active: Potency (GB4) 13.5 µM | Potency (HB3) 11.2 µM | Potency (ICS) 11.2 µM | Potency (N140) 11.2 µM | Potency (P93_24) 8.91 µM | Potency (SC27B) 12.6 µM | Potency (TAB109) 12.6 µM | Potency (W2) 9.53 µM
inactive: Potency (FAB9) | Potency (JCK) | max response (CRL-7250) -6.15% | max response (HaCat) -0.194% | outcome (HaCat)

Cc1c(Cl)cccc1Nc1ccccc1C(=O)O
active: Potency (W2) 9.53 µM
inactive: Potency (FAB9) | Potency (GB4) | Potency (JCK) | Potency (N140) | Potency (P93_24) | Potency (P94_40) | Potency (PAD) | Potency (PC15) | Potency (PC26) | Potency (PC49) | Potency (SC27B) | Potency (TAB109) | Potency (TAB113) | Potency (TAB165) | outcome (CRL-7250) | outcome (HEK293) | outcome (HaCat)

CN(C)CCN(Cc1ccccc1)c1ccccn1
inactive: Potency (FAB9) | Potency (HB3) | Potency (JCK) | Potency (P94_40) | Potency (PAD) | Potency (PC15) | Potency (PC49) | Potency (SC27B) | Potency (TAB113) | Potency (TAB165) | outcome (CRL-7250) | outcome (HEK293) | outcome (HaCat)

CN1CCCCC1CCN1c2ccccc2Sc2ccc(S(C)=O)cc21 (configuration not stated)
inactive: Potency (FAB9) | Potency (HB3) | Potency (JCK) | Potency (PAD) | Potency (PC49) | Potency (TAB113) | outcome (CRL-7250) | outcome (HaCat)
active: Potency (ICS) 5.01 µM | Potency (W2) 1.9 µM

CSc1ccc2c(c1)N(CCC1CCCCN1C)c1ccccc1S2 (configuration not stated)
inactive: Potency (HB3)
active: Potency (GB4) 10.7 µM | Potency (ICS) 10 µM | Potency (P93_24) 11.2 µM | Potency (P94_40) 7.08 µM | Potency (PAD) 8.91 µM | Potency (PC15) 10 µM | Potency (SC27B) 12.6 µM | Potency (TAB109) 8.91 µM | Potency (TAB113) 10 µM | Potency (TAB165) 12.6 µM | Potency (W2) 6.75 µM

CC(=O)Oc1ccc(C2(c3ccc(OC(C)=O)cc3)C(=O)Nc3ccccc32)cc1
inactive: Potency (FAB9) | Potency (GB4) | Potency (HB3) | Potency (ICS) | Potency (JCK) | Potency (N140) | Potency (P93_24) | Potency (P94_40) | Potency (PAD) | Potency (PC15) | Potency (PC26) | Potency (PC49) | Potency (SC27B) | Potency (TAB109) | Potency (TAB113) | Potency (TAB165) | Potency (W2) | max response (HEK293) 1.93% | max response (HaCat) -16.5%

O=C(O)CN1C(=O)c2cccc3cccc(c23)C1=O
inactive: Potency (FAB9) | Potency (HB3) | Potency (ICS) | Potency (JCK) | Potency (N140) | Potency (PAD) | Potency (PC15) | Potency (PC26) | Potency (PC49) | Potency (SC27B) | Potency (TAB109) | Potency (TAB113) | Potency (TAB165) | Potency (W2) | max response (CRL-7250) -6.05% | outcome (HEK293) | outcome (HaCat)

CNCCCC1c2ccccc2C=Cc2ccccc21
active: Potency (W2) 0.51 µM
inactive: Potency (FAB9) | Potency (HB3) | Potency (JCK) | Potency (N140) | Potency (PAD) | Potency (PC49) | Potency (SC27B) | Potency (TAB109) | Potency (TAB113) | max response (HaCat) -1.18%

CC(=O)O[C@@]12CO[C@@H]1C[C@H](O)[C@@]1(C)C(=O)[C@H](O)C3=C(C)[C@@H](OC(=O)[C@H](O)[C@@H](NC(=O)OC(C)(C)C)c4ccccc4)C[C@@](O)([C@@H](OC(=O)c4ccccc4)[C@H]21)C3(C)C
active: Potency (HEK293) 0.0021 µM

CCN(CC)CCSC(=O)C(c1ccccc1)c1ccccc1
inactive: Potency (FAB9) | Potency (GB4) | Potency (HB3) | Potency (ICS) | Potency (JCK) | Potency (N140) | Potency (P93_24) | Potency (P94_40) | Potency (PAD) | Potency (PC15) | Potency (PC26) | Potency (PC49) | Potency (SC27B) | Potency (TAB109) | Potency (TAB113) | Potency (TAB165) | max response (CRL-7250) -12.1% | max response (HaCat) -3.95%

COc1ccc2cc1Oc1ccc(cc1)C[C@H]1c3c(cc4c(c3Oc3cc5c(cc3OC)CCN(C)[C@@H]5C2)OCO4)CCN1C
inactive: outcome (HaCat)
active: Potency (HEK293) 10.6 µM and 7.31 µM

CC1=C(/C=C/C(C)=C/C=C/C(C)=C/C(=O)O)C(C)(C)CCC1
inactive: Potency (FAB9) | Potency (GB4) | Potency (HB3) | Potency (ICS) | Potency (JCK) | Potency (N140) | Potency (P93_24) | Potency (P94_40) | Potency (PAD) | Potency (PC15) | Potency (PC26) | Potency (PC49) | Potency (SC27B) | Potency (TAB109) | Potency (TAB113) | Potency (TAB165) | Potency (W2) | max response (HaCat) -3.44%

OCCN1CCN(CCCN2c3ccccc3Sc3ccc(Cl)cc32)CC1
active: Potency (GB4) 4.55 µM | Potency (ICS) 3.98 µM | Potency (N140) 3.55 µM | Potency (P93_24) 2.24 µM | Potency (PC15) 3.16 µM | Potency (W2) 3.22 µM | Potency (HEK293) 11.9 µM

CCCCN(CCCC)CC(O)c1cc(Cl)cc2c1-c1ccc(Cl)cc1/C2=C/c1ccc(Cl)cc1 (configuration not stated)
inactive: max response (HaCat) -7.84%
active: Potency (FAB9) 0.316 µM | Potency (HB3) 0.0141 µM | Potency (ICS) 0.0014 µM | Potency (N140) 0.0045 µM | Potency (P93_24) 0.0126 µM | Potency (P94_40) 0.005 µM | Potency (PAD) 0.0056 µM | Potency (PC15) 0.0112 µM | Potency (SC27B) 0.0112 µM | Potency (TAB109) 0.0126 µM | Potency (TAB113) 0.0056 µM | Potency (TAB165) 0.0079 µM

Nc1ccc(S(=O)(=O)Nc2ccc(Cl)nn2)cc1
active: Potency (JCK) 0.891 µM | Potency (TAB165) 1 µM
inactive: Potency (GB4) | Potency (ICS) | Potency (PC26) | Potency (W2) | max response (CRL-7250) -2.16% | outcome (HEK293) | max response (HaCat) 0.946%

CC(CN(C)C)CN1c2ccccc2CCc2ccccc21 (configuration not stated)
inactive: outcome (CRL-7250) | max response (HaCat) 2.23%

CN(C)CCCN1c2ccccc2Sc2ccc(Cl)cc21
inactive: Potency (FAB9) | Potency (HB3)
active: Potency (GB4) 8.49 µM | Potency (ICS) 4.47 µM | Potency (PAD) 10 µM | Potency (PC15) 10 µM | Potency (PC26) 6.75 µM | Potency (PC49) 7.08 µM | Potency (TAB165) 8.91 µM | Potency (W2) 1.07 µM

COCCOC(=O)C1=C(C)NC(C)=C(C(=O)OC/C=C/c2ccccc2)C1c1cccc([N+](=O)[O-])c1 (configuration not stated)
inactive: Potency (FAB9) | Potency (JCK) | Potency (PC49)
active: Potency (HB3) 11.2 µM | Potency (ICS) 11.2 µM | Potency (N140) 8.91 µM | Potency (P93_24) 11.2 µM | Potency (PAD) 8.91 µM | Potency (SC27B) 10 µM | Potency (TAB165) 12.6 µM | Potency (W2) 9.53 µM
